According to PubChem BioAssay AID652057 (Broad Institute, 2013):
Among all 1,400 compounds or so, about 1,000 (71%) were called active. The rule behind the calls is not given here. The set was probably picked from earlier hits. Not all results are given here. Results with a measured potency or affinity are listed apart.

test: inhibitors of HIV Env-driven cell fusion, dose response, cherry-pick (AID 652057); conditions: HeLa-JRFL Env/CEM21 cell fusion, luciferase; series mostly up to 35 µM

Activity change, negative = inhibition, inactive:
CCc1ccc(C(=O)CN2C(=O)NC(C)(c3ccc(C)cc3)C2=O)cc1 (stereo unspecified)
C=CC[n+]1c(-c2ccc(OC)c(OC)c2)csc1NNC(=O)Nc1ccccc1
CC(=O)c1ccc([C@H]2C[C@@]34CN(C(=O)OC(C)(C)C)S(=O)(=O)[C@H]3C[C@H]2O4)cc1
CO[C@@H]1CN(C)C(=O)c2cc(NS(=O)(=O)c3ccc(C)cc3)ccc2OC[C@H](C)N(C(=O)NC(C)C)C[C@@H]1C
O=C(C[C@@H]1C[C@H]2c3cc(NC(=O)C4CCC4)ccc3O[C@H]2[C@H](CO)O1)NCC(F)(F)F
COc1ccc(N2CCN(C(=O)C3CCC(Cn4c(=S)[nH]c5ccccc5c4=O)CC3)CC2)cc1 (stereo unspecified)
C[C@@H]1CN([C@H](C)CO)S(=O)(=O)c2ccc(C#Cc3cccc(F)c3)cc2O[C@@H]1CN(C)C(=O)CN1CCOCC1
Cc1[nH]c2ccccc2c1/C=N\NC(=O)c1ccccc1Cl
CCn1c(/C=C/N(C)c2ccccc2)[n+](CC)c2ccc(Cl)cc21
O=C(C[C@H]1C[C@H]2c3cc(NC(=O)C4CCC4)ccc3O[C@H]2[C@H](CO)O1)NCc1ccc2c(c1)OCO2
Cc1nc2ccccc2c2oc(C(=O)NCc3ccc4c(c3)OCO4)cc12
O=C(Nc1cc2c3c(c1)CC(=O)N3CCC2)c1ccc(Cl)cc1
COC(=O)[C@]12CCCCC=C1N(Cc1ccco1)C(=O)[C@H](CC(=O)NCCc1ccccc1OC)C2
Cc1nn(C)c(Cl)c1NC(=O)OCc1ccc(Cl)cc1Cl
COc1ccc(CCNC(=O)COC(=O)c2cccn2C)cc1
O=C(Nc1cccn(Cc2c(Cl)cccc2Cl)c1=O)c1ccc(Cl)cc1
COc1ccccc1S(=O)(=O)Cc1ccc(C(=O)N2CCN(c3cccc(Cl)c3)CC2)o1
O=C(c1ccccc1F)N1CCN(Cc2cccc(Cl)c2)CC1
O=C(COc1ccc(-n2cnnn2)cc1)Nc1ccc(F)c(F)c1
COC(=O)[C@H](Cc1ccccc1)NC(=O)Cn1cnc(C(=O)Nc2ccc(C)c(C)c2)n1
Cn1c(CN2CCCCC2)nc2cc(NC(=O)c3ccc(Cl)cc3)ccc21
CNC[C@H]1Oc2c(NC(=O)Nc3ccc4c(c3)OCO4)cccc2C(=O)N([C@H](C)CO)C[C@@H]1C
Cc1ccc(NC(=O)c2ccc(OCC3CCCO3)cc2)cc1Cl (stereo unspecified)
CCOc1ccc(-c2cc(CCCC(=O)Nc3cccc(OC)c3)no2)cc1
O=C(Cc1ccc(Cl)cc1Cl)Nc1ccncc1
C[C@@H]1CN([C@@H](C)CO)C(=O)c2cc(NS(=O)(=O)c3ccccc3)ccc2O[C@H]1CN(C)Cc1ccc(Oc2ccccc2)cc1
Cc1onc(-c2ccccc2)c1C(=O)Nc1ccc(Br)cc1Cl
Cc1onc(-c2ccccc2)c1C(=O)NC(=S)NNC(=O)c1ccc(O)cc1
O=C(C[C@@H]1C[C@@H]2c3cc(NC(=O)C4CCC4)ccc3O[C@@H]2[C@@H](CO)O1)NCC(F)(F)F
Cc1ccc(S(=O)(=O)N(C)c2ccc(C(=O)N3CCN(Cc4ccc5c(c4)OCO5)CC3)cc2)cc1
c1ccc2c(c1)OCC(CNc1ncnc3nc[nH]c13)O2 (stereo unspecified)
Cc1nc2sc(C(c3ccco3)N3CCC(Cc4ccccc4)CC3)c(O)n2n1 (stereo unspecified)
N#Cc1c(NCc2ccccc2)ccnc1NCc1cccnc1
Cc1cc(C)c(CN2CCN(C(=O)Cn3cnc4c(NCc5ccccc5)ncnc43)CC2)c(C)c1
C[C@H]1CN([C@@H](C)CO)C(=O)c2cccc(NC(=O)Nc3ccc(C(F)(F)F)cc3)c2O[C@H]1CN(C)S(=O)(=O)c1ccccc1
C[C@@H]1CN([C@@H](C)CO)C(=O)c2cc(C3=CCCC3)cnc2O[C@@H]1CN(C)Cc1ccc(C(=O)O)cc1
Cc1cc(C(=O)NC2CCCc3c2cnn3-c2ccc(C(C)(C)C)cc2)nn1C (stereo unspecified)
c1coc(CNc2c3c(nc4ccccc24)CCC3)c1
C[C@H](CO)N1C[C@H](C)[C@@H](CN(C)S(=O)(=O)c2ccc(F)cc2)Oc2ccc(NS(=O)(=O)c3cn(C)cn3)cc2CC1=O
O=C(c1cc(COc2cccc(C(F)(F)F)c2)on1)N1CCC(c2ccncc2)CC1
CCC(=O)N(C)C(c1ccccc1Cl)c1nnnn1-c1c(C)cccc1C (stereo unspecified)
O=C(c1ccc(S(=O)(=O)Nc2ccc(F)cc2)cc1)N1CCN(C(=O)c2ccco2)CC1
Cc1cc(C)nc(/N=C(\N)Nc2ccc(CC(=O)OC(C)C)cc2)n1
O=C(Nc1ccc(CN2CCOCC2)cc1)c1ccc(-c2cccc(Cl)c2)o1
C#CCn1c(=O)c2c(ncn2C)n(C)c1=O
CCNC(=O)C[C@@H]1CC[C@@H]2[C@@H](COc3ccc(NC(=O)Cc4cccs4)cc3C(=O)N2C)O1
CCNC(=O)C[C@H]1CC[C@@H]2[C@@H](COc3ccc(NC(=O)Cc4cccs4)cc3C(=O)N2C)O1
CCNC(=O)Nc1ccc2c(c1)C(=O)N(C)[C@@H]1CC[C@@H](CC(=O)NCC3CCCCC3)O[C@@H]1CO2
Cc1nn(C)cc1NC(=O)C[C@H]1CC[C@@H]2[C@@H](COc3ccc(NC(=O)C4CCC4)cc3C(=O)N2C)O1
CN1C(=O)c2cc(NC(=O)NC3CCCC3)ccc2OC[C@@H]2O[C@H](CC(=O)NC3CCC3)CC[C@@H]21
COCC(=O)Nc1ccc2c(c1)C(=O)N(C)[C@H]1CC[C@H](CC(=O)NC3CCCC3)O[C@H]1CO2
COc1ccc(OC)c(NC(=O)COc2ccc3c(c2)CCC3)c1
Cc1ccc(S(=O)(=O)N(C)C[C@@H]2Oc3ccc(NS(=O)(=O)c4ccc(Cl)cc4)cc3C(=O)N([C@@H](C)CO)C[C@H]2C)cc1
Cc1ccc(S(=O)(=O)Nc2ccc3c(c2)C(=O)N([C@H](C)CO)C[C@@H](C)[C@H](CN(C)S(=O)(=O)c2ccc(F)cc2)O3)cc1
CCNC1CCC(Nc2ccnc3cc(Cl)ccc23)CC1 (stereo unspecified)
COc1ccc(NS(=O)(=O)c2cccc(C(=O)NNC(=O)CNC(=O)c3ccc(C)cc3)c2)cc1
CC(=O)Nc1ccc(C(=O)OCC(=O)NC(=O)NCc2ccccc2)cc1
Cc1ccc(-n2nnnc2SCn2nnc3ccccc3c2=O)c(C)c1
COc1ccccc1CN(C)C(=O)CN1CCN(C(=O)c2cccs2)CC1
C[C@@H]1CN([C@@H](C)CO)S(=O)(=O)c2ccc(-c3ccc(F)cc3)cc2O[C@H]1CN(C)C(=O)C1CCCCC1
CC(=O)OC1c2ccccc2C(=O)N1c1ccccc1C (stereo unspecified)
CNC[C@H]1Oc2c(NC(=O)Nc3cccc4ccccc34)cccc2C(=O)N([C@H](C)CO)C[C@H]1C
Cc1sc2ncnc(N3CCN(S(=O)(=O)c4ccc(Br)cc4)CC3)c2c1C
COc1cc(-c2cc(OC)c(O)c(OC)c2)cc(OC)c1O
O=C(Nc1ccc(F)cc1)Nc1ccc2c(c1)[C@@H]1C[C@H](CC(=O)N3CCCCC3)O[C@H](CO)[C@@H]1O2
COC(=O)C[C@H]1C=C[C@H](NC(=O)c2ccccn2)[C@@H](CO)O1
O=C(C[C@@H]1C=C[C@@H](NC(=O)c2ccccc2)[C@H](CO)O1)NCc1ccc(Oc2ccccc2)cc1
COc1ccc(CCCC(=O)NCCc2ccccc2)c(C)c1
COc1ccccc1-c1c(-c2ccc(O)cc2O)n[nH]c1C(F)(F)F
COCc1[nH]nc2c1C(c1ccc(F)cc1)N(Cc1ccccc1)C2=O (stereo unspecified)
CCCCn1c(CN(C)Cc2ccccc2)nc2c1c(=O)n(C)c(=O)n2C
CNc1nc2c(c(=O)n(C)c(=O)n2C)n1Cc1ccccc1
C=CCNc1nc2c(c(=O)n(C)c(=O)n2C)n1CCCCCC
CC(C)NC(=O)N(C)C[C@@H]1Oc2ccc(NC(=O)C3CC3)cc2CC(=O)N([C@H](C)CO)C[C@H]1C
CC(C)NC(=O)N(C)C[C@@H]1Oc2ccc(NC(=O)C3CC3)cc2CC(=O)N([C@@H](C)CO)C[C@@H]1C
Cc1cc(Oc2ccc(C#N)cc2)nc(NCc2ccccc2)n1
c1ccc(CSc2nnc([C@@H]3CCCN3)o2)cc1
COc1ccc(/C(C)=N/NC(=O)c2cccc(S(=O)(=O)N3CCCC3)c2)c(O)c1 -20.9% [at 8 µM]
CCCCCn1c(C(C)NC(=O)CCC)nc2ccccc21 (stereo unspecified)
COc1ccc(C(O)c2nc3ccccc3n2C)cc1OC (stereo unspecified)
CCN1CCN(S(=O)(=O)c2ccc(Cl)c(C(=O)Nc3ccccc3N3CCCC3)c2)CC1
CCNc1ncnc2c1cnn2C1CCCO1 (stereo unspecified)
CCOc1ccccc1CNc1ncnc2ccc(-c3c(C)noc3C)cc12
Nc1ccc(O)cc1C(=O)OCC(=O)c1ccc(C2CCCCC2)cc1
Cc1nc2ccccc2n1CC(=O)NCc1ccccc1
CC(C)CN(C(=O)c1ccc(S(=O)(=O)N2CCCCC2)cc1)C1CCS(=O)(=O)C1 (stereo unspecified)
CCCCCCCCCCOC(=O)Cn1c(COc2ccccc2OC)[n+](C)c2ccccc21
CNC[C@@H]1Oc2c(N)cccc2C(=O)N([C@@H](C)CO)C[C@@H]1C
Cc1ccc(-n2ncc3c(N4CCN(c5ccccc5)CC4)ncnc32)c(C)c1
Cc1ccc2c(c1)c1c3n2CCN(CC(N)=O)C3CCC1 (stereo unspecified)
O=C(Nc1ccncc1)c1ccc(Cl)c(S(=O)(=O)N2CCc3ccccc32)c1
